# Measurements taken from PubChem BioAssay (Tox21).
# Calls of active or inactive are those of the source. Calls follow the shape of the dose curve; as a rule, active = well fitted curve in the direction sought with a large enough effect in the repeat runs; inconclusive = weak or mixed curves; inactive = flat fitted curve, though single readings scatter.
# Test: qHTS assay to test for compound auto fluorescence at 590 nm (red) in HEK293 cells (AID 720679)
# Details: red autofluorescence 540/590 nm; series mostly up to 91.3 µM; fluorescence, % of fluorescent control: at the top concentration
# Text: National Center for Advancing Translational Sciences [NCATS]
# NIH Chemical Genomics Center [NCGC]
# U.S. Environmental Protection Agency [EPA]
# National Institutes of Environmental Health Sciences [NIEHS]
# National Toxicology Program [NTP]
# U.S. Food and Drug Administration [FDA]
# Compound auto fluorescence often interferes with screening of the compound library against various biological targets and signaling pathways. Some of these compounds may have fluorophoric properties. Such properties may interfere with the assay outputs resulting in false positives and/or negatives. To decrease such complications and ensure the compound activities are relevant in terms of biological response, the Tox21 10K compound library was screened for auto fluorescence.
# From the fluorophores used as reporter signals in our screening assays, the auto fluorescence equivalencies of compounds against three fluorophores have been evaluated: Triamterene, Fluorescein and Rose Bengal sodium for blue, green and red fluorescence, respectively. The fluorescence intensities were measured using Excitation/Emission wavelengths at 405/460nm, 485/535nm and 540/590nm for blue, green and red labels, respectively. This assay includes the red fluorescence data.
# Tox21 Assay Protocol Summary:
# 2,000 HEK293 cells in 5 uL of culture medium containing 10% dialyzed FBS per well were dispensed into black wall/clear bottom 1536-well plates using a Multidrop Combi Dispenser (Thermo Scientific). The assay plates were incubated for 4-5 hr at 37C to allow cell attachment to the well bottom, followed by the transfer of 23 nL compound or DMSO vehicle by a pintool work station (Kalypsys, San Diego, CA). After the assay plates were incubated overnight at 37C and 5% CO2, fluorescence intensities in the assay plates were measured by an Envision (PerkinElmer, Shelton, CT) plate reader using three labels for measuring blue, green and red fluorescence at […] 460, 535 and 590nm respectively.
# % is scaled to controls: 0 for no effect and ±100 for the full control effect.
Structure (SMILES),outcome,"fluorescence, % of fluorescent control"
O=C(c1cc(O)c(O)c(O)c1)c1ccc(O)c(O)c1O,inactive,–
ClC1=C(Cl)C(Cl)(Cl)C(Cl)=C1Cl,inactive,–
C=C1C2CCC(C2)C1(C)C (stereo not given),inactive,–
CN(C)c1cccc(O)c1,inactive,–
O=C(c1ccc(O)cc1)c1ccc(O)cc1O,inactive,–
CC(C)(C)C(=O)C1C(=O)c2ccccc2C1=O,inactive,–
Clc1ccc(Cl)c(Cl)c1Cl,inactive,–
CNC[C@H](O)[C@@H](O)[C@H](O)[C@H](O)CO,inactive,–
CCCCC(CC)C(=O)OCCOCCOCCOC(=O)C(CC)CCCC (stereo not given),inactive,–
CC#C[C@]1(O)CC[C@H]2[C@@H]3CCC4=CC(=O)CCC4=C3[C@@H](c3ccc(N(C)C)cc3)C[C@@]21C,inactive,–
O=C(Cl)c1c(Cl)c(Cl)c(C(=O)Cl)c(Cl)c1Cl,inactive,–
COCC(C)O (stereo not given),inactive,–
O=c1c(-c2ccc(O)cc2)coc2cc(O)ccc12,–,-0.244% (inactive)
Cc1cc(Cc2ccc(N)c(C)c2)ccc1N,inactive,–
CC1Cc2ccccc2N1NC(=O)c1ccc(Cl)c(S(N)(=O)=O)c1 (stereo not given),inactive,–
Nc1cc(-c2ccncc2)c[nH]c1=O,inactive,–
OCCOCCOCCOCCO,inactive,–
Oc1c(Cl)cc(Cl)c(Cl)c1Cl,inactive,–
C[C@@H]1O[C@@H](OC[C@H]2O[C@@H](Oc3c(-c4ccc(O)c(O)c4)oc4cc(O)cc(O)c4c3=O)[C@H](O)[C@@H](O)[C@@H]2O)[C@H](O)[C@H](O)[C@H]1O,inactive,–
CCc1ccccc1O,inactive,–

Structure (SMILES),outcome,"fluorescence, % of fluorescent control"
NCc1cccc(CN)c1,inactive,–
OCC#CCO,inactive,–
CCC(=O)O,inactive,–
OC1CCCC1,inactive,–
O=C(Oc1ccccc1)c1ccc(O)cc1,inactive,–
COC(=O)c1ccccc1O,inactive,–
CC1COc2ccccc2N1C(=O)C(Cl)Cl (stereo not given),inactive,–
NCCc1ccc(O)c(O)c1,inactive,–
Cc1cc(O)c2c(c1)C(=O)c1cc(O)cc(O)c1C2=O,inactive,–
Cc1cc(=O)[nH]c(C(C)C)n1,inactive,–
O=S(=O)(Oc1ccc(Cl)cc1Cl)c1ccccc1,inactive,–
CCCCOCCOCCOC(=O)CCCCC(=O)OCCOCCOCCCC,inactive,–
Nc1c(S(=O)(=O)O)cc(Br)c2c1C(=O)c1ccccc1C2=O,inactive,–
CCCCCC/C=C/CCCCCCCC(=O)O,inactive,–
CC(C)(CO)COC(=O)C(C)(C)CO,inactive,–
O=C(O)c1ccc([N+](=O)[O-])cc1,inactive,–
C=CC(=O)OCCCCCCCC(C)C,inactive,–
C=C(C)C(=O)OCC(CC)(COC(=O)C(=C)C)COC(=O)C(=C)C,inactive,–
CS(=O)(=O)c1ccc([C@@H](O)[C@@H](CO)NC(=O)C(Cl)Cl)cc1,inactive,–
Nc1nc2ncc(CNc3ccc(C(=O)N[C@@H](CCC(=O)O)C(=O)O)cc3)nc2c(=O)[nH]1,inactive,–
